Each structure is given as a SMILES string. Inconclusive results are not listed. Activity calls are given as the source filed them. The call rests on the fitted dose curve.
On the % scale 0 is the no-effect control and ±100 the full control effect.

This assay in a line: qHTS assay to identify small molecule agonists or antagonists of the thyroid stimulating hormone receptor (TSHR) signaling pathway - wild type cell line counter screen (AID 1259384). Particulars: HEK293 wild type, cAMP HTRF counter-screen, hits give high values; series mostly up to 92.4 µM. The source says:
U.S. Tox21 Program National Center for Advancing Translational Sciences [NCATS] NIH Chemical Genomics Center [NCGC] U.S. Environmental Protection Agency [EPA] National Institutes of Environmental Health Sciences [NIEHS] National Toxicology Program [NTP] U.S. Food and Drug Administration [FDA] Tox21 Assay Overview: TSHR is the receptor for thyrotropin (thyroid stimulating hormone or TSH), a member of the glycoprotein hormone family. TSH is released by the anterior pituitary gland and is the main regulator of thyroid gland growth and development. Upon binding circulating thyrotropin, a G-protein signal cascade activates adenylyl cyclase and […] cAMP concentration is increased. cAMP is a key second messenger involved extensively in cellular signal transduction pathways associated with the majority of G-protein coupled receptors (GPCRs). The activation of these GPCRs by neurotransmitters, lipids, nucleotides, peptides and hormones results in the activation or the inhibition of plasma membrane-bound adenylate cyclase through heterotrimeric G-proteins. A cell-based TSHR-Hek293 assay can be used to identify TSHR agonists. To eliminate the false positive compounds identified from screening a cell-based TSHR-Hek293 cell line, cAMP assay in a wild type Hek293 cells was used as a counter screening.
Tox21 Assay Protocol Summary: Hek293 cells (wild type) were dispensed at 800 cells/4 uL/well in 1536-well white plates using a Multidrop dispenser. After the assay plates were incubated at a 37 C/5% CO2 incubator for 18 hrs, 23 nL of compounds dissolved in DMSO, positive controls or DMSO only was transferred to the assay plate by a pin tool, followed by 1 ul medium containing Ro20-1724. After 30 min of incubation at room temperature, 2.5 ul/well of cAMP-d2 and 2.5 ul/well of anti-cAMP-cryptate were added respectively into the assay plates using a Flying Reagent Dispenser. The plates were incubated at room temperature for 1 hr. The fluorescence intensity in the plates was measured using an Envision plate reader. Each test compound was measured at 15 concentrations and in triplicates.
Background: qHTS replaces the single test concentration by a dilution series.
Take `O=C(CCCN1CCC(O)(c2cccc(C(F)(F)F)c2)CC1)c1ccc(F)cc1`: the result was inactive.

In the case of `COCCc1ccc(OCC(O)CNC(C)C)cc1` (stereo not given), the compound was called inactive. The same measure, in the same setting: the value for `CCOC(C)(C)C` was “inactive”; that for `C=CCS(=O)(=O)O` was “inactive”; that for `CC(C)OC(=O)c1ccccc1` was “inactive”. On to `COC(=O)NN`, for which the compound was called inactive. Still for that read-out and setting: the entry for `C1OCOCO1` is “inactive”.

Regarding `CCC(C)S` (stereo not given), the cAMP activity change is 0.879% [at 3.27 µM] (inactive). For the compound `O=C1NC(=O)[C@@]2(CCOc3ccc(F)cc32)N1`, the result was inactive. In the case of `CCCCCSCCCCC`, the result was inactive. Take `O=C1CCCCCCCCCCCN1`: the call was inactive. Turning to `C[C@H](NC(CCc1ccccc1)C(=O)O)C(=O)N1CCC[C@H]1C(=O)O` (stereo not given in full), the call was inactive.

Regarding `COC(=O)c1cc(C(=O)OC)cc(S(=O)(=O)O)c1`, the result was inactive. Take `CC(C)(O)C(=O)c1ccccc1`: the compound was called inactive.

For the compound `O=C1CC2CC1C1CCCC21` (stereo not given), the call was inactive. As to `CC(C)(C)NCCNC(C)(C)C`, the outcome was inactive. In the case of `O=C[C@H](O)[C@@H](O)[C@H](O)[C@H](O)CO`, the compound was called inactive. On to `CCCN1CCCC[C@H]1C(=O)Nc1c(C)cccc1C`, for which the compound was classed as inactive. As for `CC(C)=CCCC(C)CC(=O)O` (stereo not given), the compound was called inactive. For `CN1N=C(C(N)=O)CCC1=O`, the call was inactive.

Turning to `CCOC(=O)Nc1ccc(NCc2ccc(F)cc2)nc1N`, the result was inactive.

Consider `c1ccc(CC2=NCCN2)cc1`, for which the result was inactive. With `NC(=O)Nc1ccccc1`, the call was inactive. On to `Brc1c(NC2=NCCN2)ccc2nccnc12`, for which the result was inactive. For the compound `ClC(Cl)(Br)Br`, the outcome was inactive. `CCCN(CCC)CCc1cccc2c1CC(=O)N2`: the compound was called inactive. As to `C=C1CC[C@H]2C[C@@H]1C2(C)C`, the result was inactive. Consider `Cc1cccn2c(=O)c(-c3nnn[nH]3)cnc12`, for which the cAMP activity change was -0.907% [at 18.9 µM] (inactive).

As to `CCc1ccc(O)c(OC)c1`, the compound was called inactive. On to `CCN1CCC[C@H]1CNC(=O)c1c(O)c(Cl)cc(Cl)c1OC`, for which the outcome was inactive. As to `C=C(C)CS(=O)(=O)O`, the outcome was inactive. Consider `CCC(=O)OC(C)c1ccccc1` (stereo not given), for which the compound was called inactive.

As for `CC(C)(C)c1ccc(O)c(O)c1`, the call was inactive. On the same count and under the same terms, the value for `COc1nc(N)nc2c1ncn2[C@@H]1O[C@H](CO)[C@@H](O)[C@@H]1O` was “inactive”; that for `CCC(C)C1CCCCC1=O` (stereo not given) was “inactive”. The same measure, in the same setting: the entry for `CCCc1cc(C(N)=S)ccn1` is “inactive”. Turning to `CCCCOCCOCCOCCCC`, the compound was called inactive. On to `CCCCCCCCCCCCCC=O`, for which the cAMP activity change is 0.631% [at 8.39 µM] (inactive).

Take `CCOC(=O)C(=O)OCC`: the result was inactive. On the same count and under the same terms, the entry for `O=C(O)c1ccccc1OP(=O)(O)O` is “inactive”.

(Values after PubChem BioAssay (Tox21).)
